From PubChem
HTT aggregate – mutant huntingtin aggregation inhibition; AID 1688; 220,000 compounds, 1.1% hits; Potency, µM (series often up to 46.1 µM), for the others: top-dose activity change, negative = inhibition, usual class: inhibitors; PC12 HttQ103-GFP aggregates, Acumen cytometry, 40 h; also: potency is read from the fitted curve at half-maximal effect; % is scaled to controls: 0 for no effect and ±100 for the full control effect; nearly all actives have a fitted effect of over 60% in size
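Compounds (qHTS titration) were added to PC12 cells expressing an ecdysone-driven HTT exon 1 Q103–GFP fusion after induction with 100 nM tebufenozide. Aggregate formation was measured as GFP objects in cell lysates.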
ALDH1A1 block – inhibitors of human aldehyde dehydrogenase 1A1; P00352; Purified ALDH1A1, NADH fluorescence, propionaldehyde substrate; Potency, µM (highest dose often 75.3 µM), inactives show top-dose activity, negative = inhibition, hits mostly inhibitors; 220,000 compounds, 7.3% hits; AID 1030; active = well fitted inhibition curve with a large enough effect, not every such curve was filed as active; inconclusive = small, poorly fitted or top-dose-only effect, or another doubt; inactive = no such curve, though single readings can be large or run the other way;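 also: potency is read from the fitted curve at half-maximal effect; plate controls were no enzyme wells and a reference inhibitor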
Target sequence (P00352 whole entry, looked up): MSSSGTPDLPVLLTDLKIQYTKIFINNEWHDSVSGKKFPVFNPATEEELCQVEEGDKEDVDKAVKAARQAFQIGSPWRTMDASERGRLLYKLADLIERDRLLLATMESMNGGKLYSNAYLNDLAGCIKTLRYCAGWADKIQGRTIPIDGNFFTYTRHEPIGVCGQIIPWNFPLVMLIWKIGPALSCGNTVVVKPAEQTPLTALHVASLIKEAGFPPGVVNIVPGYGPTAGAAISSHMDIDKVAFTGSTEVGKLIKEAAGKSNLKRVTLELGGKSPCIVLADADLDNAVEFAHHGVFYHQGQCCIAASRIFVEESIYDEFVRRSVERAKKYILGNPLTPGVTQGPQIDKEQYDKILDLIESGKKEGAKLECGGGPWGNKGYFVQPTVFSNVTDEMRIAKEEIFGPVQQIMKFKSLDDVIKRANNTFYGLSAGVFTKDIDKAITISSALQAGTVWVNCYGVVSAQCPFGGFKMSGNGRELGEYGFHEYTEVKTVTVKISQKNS
HPGD inh – HPGD (human) dehydrogenase inhibition. P15428. purified HPGD, NADH fluorescence kinetic, PGE2 substrate. Potency, µM, for inactives: top-dose activity change, negative = inhibition, usual class: inhibitors. 150,000 compounds, 4.3% hits. AID 894; active = well fitted inhibition curve with a large enough effect, not every such curve was filed as active; inconclusive = small, poorly fitted or top-dose-only effect, or another doubt; inactive = no such curve, though single readings can be large or run the other way; also: potency is read from the fitted curve at half-maximal effect; % is scaled to controls: 0 for no effect and ±100 for the full control effect
Target sequence (P15428 whole entry, looked up): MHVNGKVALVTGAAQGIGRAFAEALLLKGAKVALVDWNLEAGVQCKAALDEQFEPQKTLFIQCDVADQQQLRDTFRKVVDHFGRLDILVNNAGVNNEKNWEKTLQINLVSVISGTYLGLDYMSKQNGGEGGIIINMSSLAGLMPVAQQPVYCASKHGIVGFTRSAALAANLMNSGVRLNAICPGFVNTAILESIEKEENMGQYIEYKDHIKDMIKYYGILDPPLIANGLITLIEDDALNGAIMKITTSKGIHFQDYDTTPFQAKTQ
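20 nM HPGD preincubated 15 min at room temperature with compound in 50 mM Tris-HCl pH 8, 0.01% Tween 20. Started with 1 mM NAD+ and 30 uM prostaglandin E2; NADH fluorescence (360/450 nm) read 5 times over 30-s intervals, last minus first.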
PNC assembly inh – blocks assembly of the perinucleolar compartment | PC3M PTB-GFP, PNC prevalence imaging, 16 h; hits give low values | activity change (PNC), negative = inhibition, % at 10 µM | 140,000 compounds, 3.1% hits | AID 2417;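 active = readout at or below -70, meaning at least 70% loss of cells showing the perinucleolar compartment, a nuclear body marking cancer cells; inconclusive = readout between -30 and a set limit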;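 also: plate controls were DMSO wells for no effect and camptothecin positive control wells for full effect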
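Read-out is percentage of cells bearing a perinucleolar compartment, from automated 20x imaging of fixed, Hoechst-stained PC3M PTB-GFP cells. Cells were seeded 4 h, then exposed 16 h to compound (23 nl of library stock) in duplicate plates.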
CBFb RUNX1 block – inhibitors of human CBF-beta and RUNX1 interaction; Q01196+Q13951; Potency, µM (top dose mostly 59.8 µM), inactives show at the highest dose activity, negative = inhibition, actives largely listed as inhibitors; AlphaScreen CBFb-His/RUNX1-biotin binding, biochemical; 230,000 tested, under 10 active; also: % of control where 0% means no effect
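CBF-beta (His) and RUNX1 (biotin), 30 nM each; 20 min preassociation; + compound, 15 min; + beads 50 ng each (Ni, streptavidin), 90 min; RT; AlphaScreen read.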
HTT ATP protect – Huntington cell model cytoprotection by ATP luminescence | Potency, µM (highest dose often 56.4 µM), for the others: cytoprotection (ATP increase), most hits filed as activators | PC12 HTT-Q103 induced, cytoprotection, ATP luminescence, 40 h | 230,000 compounds, 0.14% hits; also: potency is read from the fitted curve at half-maximal effect; % of control where 0% means no effect; nearly all actives have a fitted effect of over 45% in size
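Quantitative HTS on tebufenozide-induced (100 nM) PC12 cells expressing HTTQ103 exon 1–GFP; compounds tested as a concentration series; survival measured via cellular ATP.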
The depositor's hits bear a star; ? = inconclusive; / = no result given; ! = repeats disagree; [ ] = dose if it differs, or a comment. Hits are enriched below; roughly 11% of the tested compounds scored in any of these assays. Unless noted, calls follow the shape of the dose curve; as a rule, active = well fitted curve in the direction sought with a large enough effect; inconclusive = small, poorly fitted or top-dose-only effect, or another doubt; inactive = no such curve, though single readings can be large; an effect the other way counts as inactive or inconclusive.

SMILES	HTT aggregate	ALDH1A1 block	HPGD inh	PNC assembly inh	CBFb RUNX1 block	HTT ATP protect
O=C(N=NC(=O)c1ccc2c(O)n(C3CCCCC3)c(O)c2c1)c1cccnc1	5%	2.2µM*	-17%	56	-3%	2%
CC1CCN(S(=O)(=O)c2ccc(NC(=S)NC(=O)c3ccc(Cl)cc3)cc2)CC1	18%	4µM*	-18%	31	8%	-4%
O=C(N/N=C\c1ccc([N+](=O)[O-])s1)c1cncc(Br)c1	?	6%	-4%	-102*	?	-26%[10 µM]
COc1ccc(-n2c(SCC(=O)Nc3sc4c(c3C#N)CCCC4)nnc2-c2ccccc2OC)cc1	1%	-10%	-13%	146	-14%	25%[10 µM]
O=C(N=Nc1ccc(NOC(=O)c2ccccc2Br)cc1)c1ccccc1O	?	22µM*	/	/	-17%	-29%
CCN(CC)C(=O)CSc1nc2cc3c(cc2c(=O)n1Cc1ccco1)OCO3	-8%	0.89µM*	/	/	8%	-7%
CC(=O)c1ccc(NC(=O)CN2CCN(c3ncccn3)CC2)cc1	6%	8.9µM*	-5%	18	0%	2%
Clc1ccc(Cn2nnc(-c3ccccc3)n2)cc1	0%	5%	-14%	-100*	19%	22%[10 µM]
COc1ccc(S(=O)(=O)Nc2ccc(S(=O)(=O)N(C)C)cc2)cc1[N+](=O)[O-]	20%	13µM*	-8%	-11	-3%	19%[10 µM]
CN(CC(=O)NCCc1ccccc1)S(=O)(=O)c1cccc2nsnc12	-1%	-8%	-17%	?	7%	/
CN1CC(c2ccccn2)C2(SC(=S)N(Cc3ccccc3)C2=O)C12C(=O)Nc1ccccc12 (configuration not stated)	9%	25µM*	-3%	16	?	-30%
NS(=O)(=O)c1ccc(CCNC(=O)/C=C/c2ccc([N+](=O)[O-])cc2)cc1	-13%	-16%	/	/	-4%	-3%
COc1cc(C(=O)N2CCC(NC(=O)C(Cc3ccccc3C)NC(C)=O)CC2)cc(OC)c1OC (configuration not stated)	-1%	3%	-4%	20	-2%	5%
C#CCOCCOCCOCCNc1nc(N2CCN(C(=O)[C@H](CCC(=O)O)n3cc(C(N)CC(C)C)nn3)CC2)nc(N2CCN(C(=O)[C@H](CCC(=O)O)n3cc(C(N)[C@H](C)CC)nn3)CC2)n1 (some centres not stated)	-12%[9.22 µM]	-3%	/	/	4%	-12%[10 µM]
CC1=NNC(=O)C1C(c1ccc(Cl)cc1)C(C#N)C#N (configuration not stated)	22%[9.22 µM]	/	/	/	22%	5%[10 µM]
CS(=O)(=O)N(Cc1ccc(C(=O)NN=C2CCCCCC2)cc1)c1ccccc1	-15%	16µM*	-10%	9	-10%	1%[10 µM]
CNS(=O)(=O)c1cccc(C(=O)OC2CCCCC2=O)c1 (configuration not stated)	10%	?	-7%	25	-1%	-7%
COc1ccc2ncn(-c3ccccc3)c2c1	10µM*	?	?	-25	3%	23%[10 µM]
CCc1c(C)nc2ncnn2c1NCCc1ccc(OC)c(OC)c1	10µM*	-1%	-20%	5	9%	18%[10 µM]
COc1cc2c(C(=O)N3CCN(c4cccc(Cl)c4)CC3)cn(CC(C)C)c(=O)c2cc1OC	-17%	?	-8%	40	-5%	-67%
CC(NC(=O)C1CCCC1)C1CC2CCC1C2 (configuration not stated)	-9%	-4%	28µM*	15	-25%	/
COC(=O)NC(c1ccccc1)C(C(=O)OC)C(=O)OC (configuration not stated)	/	2%[13.5 µM]	/	/	15%[13.1 µM]	26%[10 µM]
Nc1nc2c(c(=O)[nH]1)CN(CCCN1CCOCC1)CN2	/	8%[13.5 µM]	-11%	/	/	9%[10 µM]
O=c1c(CCc2ccccc2)nc2cnc(N3CCNCC3)nc2n1-c1ccccc1	/	?	/	/	/	13%
COc1cccc(/C=C/C(=O)c2ccc(C)c([N+](=O)[O-])c2)c1	-12%	7.1µM*	-22%	33	5%	/
SMILES	HTT aggregate	ALDH1A1 block	HPGD inh	PNC assembly inh	CBFb RUNX1 block	HTT ATP protect
Cc1cc(C(=O)CCl)c(C)n1CCc1ccc(Cl)cc1	13%	0.18µM*	/	/	-7%	-32%
CC1(C)CCC[C@@](C)([C@H]2CC[C@]3(C)[C@@H]2[C@H](O)C[C@@H]2[C@@]4(C)CC[C@H](O)C(C)(C)[C@@H]4CC[C@]23C)O1	/	/	/	/	8%	/
CCSc1nnc(NC(=O)C(C(F)(F)F)C(F)(F)F)s1	?	18µM*	3.5µM*	6	2%	5%
C=C1CC[C@H](O)C/C1=C/C=C1\CCC[C@]2(C)C([C@H](C)CCCC(C)(C)O)CC[C@@H]12 (some centres not stated)	/	5%	/	/	5%	4%
Brc1cc2c(cc1C1Nc3ccccc3C3C=CCC31)OCO2 (configuration not stated)	?	4%	-16%	?	-8%	-11%[10 µM]
O=C(Nc1ccc2c(c1)Cc1ccccc1-2)c1ccncc1	12%	5%	-19%	4	?	21%[10 µM]
CCOC(=O)c1ccc(NC=C2C(=O)OC3(CCCCC3)OC2=O)cc1	3%	?	-14%	15	0%	10%
O=C(O)CNC(=O)[C@H]1NC(C(F)(F)F)(C(F)(F)F)OC1(C(F)(F)F)C(F)(F)F	/	1%[13.5 µM]	0%	/	/	-6%[10 µM]
O=C(O)CCC(=O)c1ccc[nH]1	/	7%[13.5 µM]	1%	/	/	-1%[10 µM]
CC(C)(N=NC(C)(C)C1=NCCN1)C1=NCCN1	/	0%[13.5 µM]	-12%	/	/	5%[10 µM]
CC(=O)O[C@H]1C(=O)[C@@]2(C)C([C@H](OC(=O)c3ccccc3)[C@]3(O)C[C@H](OC(=O)[C@H](O)[C@@H](NC(=O)c4ccccc4)c4ccccc4)C(C)=C1C3(C)C)[C@]1(OC(C)=O)CO[C@@H]1C[C@@H]2O (some centres not stated)	/	6%	-23%	/	-14%	-96%
CS(=O)(=O)Nc1cccc(-c2ccc3ncnc(Nc4ccccc4)c3c2)c1	/	-4%	/	/	/	-180%
CC(C)(C)NS(=O)(=O)c1cnc(Cl)c(Cl)c1	-6%	32µM*	-5%	55	-2%	-26%
COC(=O)[C@@H]1C[C@H]1[C@@H](NS(=O)(=O)c1ccc(-c2ccccc2)cc1)c1ccccc1	/	-5%	-7%	/	13%	-203%
Sc1oc(-c2ccccc2)cc1C=Nc1ccccc1	5%[9.22 µM]	?	-10%	-1	?	-10%
Cc1cccc(-n2c(=S)[nH]c3sc4c(c3c2=O)CCc2ccccc2-4)c1	-2%	3.2µM*	/	/	-3%	-18%
NCCNC(=S)S	/	3.2µM*	3.5µM*	/	/	11%[10 µM]
C[C@@](N)(C(=O)O)[C@@H]1C[C@@H]1C(=O)O	/	2%	/	/	17%	-25%
COC(=O)C1(C(=O)OC)C/C=C\Cc2ccccc2[C@@H]1C[N+](=O)[O-]	/	-4%	-2%	/	-16%	?
